Results taken from PubChem BioAssay (Tox21).
Results filed as inconclusive are left out. Calls of active or inactive are those of the source. Unless noted, the call rests on the fitted dose curve; in most records, active means well fitted curve in the direction sought with a large enough effect in the repeat runs; inconclusive means weak or mixed curves; inactive means no such curve, though single readings can be large; an effect the other way counts as inactive or inconclusive.

Assays:
[1] = qHTS assay to identify small molecule agonists of the hypoxia (HIF-1) signaling pathway (AID 1224846; active means well fitted activation curve with a large enough effect in the signal ratio in the repeat runs, not every such curve was filed as active; the % refers to the signal ratio)
How it was run: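 Reporter induction in HRE-bla ME-180 cells is taken as agonism: cells sit 5 hrs after plating, receive compounds or DMSO only, incubate 17 hrs at 37C under 5% CO2, and are loaded with CCF4-AM for beta-lactamase FRET measurement.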

[2] = qHTS assay to identify small molecule agonists of H2AX - cell viability counter screen (AID 1224847; calls by dose curve; further: top concentration of the series differs between compounds; nearly all actives have a fitted effect of over 30% in size)
How it was run: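 Compounds tested at 15 concentrations were incubated 3 hr at 37C with wild-type CHO-K1 cells; cellular ATP-based luminescence (CellTiter-Glo) indicated viability.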

[3] = qHTS RealTime-Glo MT Cell Viability Assay in HEK293 cells - 32 hour (AID 1224868); further: top concentration of the series differs between compounds; nearly all actives have a fitted effect of over 50% in size
How it was run: (§1)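 Nonlytic real-time viability readout: viable cells convert prosubstrate to NanoLuc substrate, giving luminescence proportional to live cell number. HEK293, 600 cells/well, compound added after 5 h, continuous culture at 37 C.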

[4] = A CellTox Green Cytotoxicity Assay to monitor cytotoxicity in HEK293 cells - 0 hour (AID 1224869); further: nearly all actives have a fitted effect of over 50% in size
How it was run: (§2)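 Tox21 screen in HEK293: membrane-impermeant cyanine dye fluoresces on binding dead-cell DNA; compound pinned 5 h post-seeding, plates held at 37 C, signal read repeatedly through 40 h.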

[5] = qHTS RealTime-Glo MT Cell Viability Assay in HepG2 cells - 40 hour (AID 1224870); further: nearly all actives have a fitted effect of over 50% in size
How it was run: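 HepG2 cells mixed with RealTime-Glo MT reagents (NanoLuc plus cell-permeant prosubstrate) were seeded at 600 cells/well, incubated 5 h at 37 C/5% CO2, then pinned with compounds in DMSO; nonlytic luminescence tracked viability during 40 h treatment.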

[6] = A CellTox Green Cytotoxicity Assay to monitor cytotoxicity in HEK293 cells - 40 hour (AID 1224871); further: nearly all actives have a fitted effect of over 45% in size
How it was run: as §2

[7] = qHTS RealTime-Glo MT Cell Viability Assay in HEK293 cells - 16 hour (AID 1224872); further: top concentration of the series differs between compounds; nearly all actives have a fitted effect of over 50% in size
How it was run: as §1

[8] = qHTS RealTime-Glo MT Cell Viability Assay in HepG2 cells - 24 hour (AID 1224867); further: nearly all actives have a fitted effect of over 50% in size
How it was run: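 Luminescence read-out: viable HepG2 cells reduce a prosubstrate to a NanoLuc substrate, giving a signal proportional to live cell number. Reads taken at 0, 8, 16, 24, 32 and 40 h of compound exposure at 37 C.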

[9] = qHTS assay to identify small molecule antagonists of the estrogen related receptor (ERR) signaling pathway from Tox21 library (AID 1224848); further: nearly all actives have a fitted effect of over 50% in size
How it was run: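 First, 2,000 ERR cells per well were plated and held 6 h at 37 C/5% CO2. Next, compounds in DMSO were pinned in and left 18 h at 37 C. Finally, ONE-Glo was added and luminescence read after 30 min at room temperature.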

[10] = qHTS assay to identify small molecule agonists of the estrogen related receptor (ERR) signaling pathway from Tox21 library (AID 1224849; calls by dose curve; further: nearly all actives have a fitted effect of over 15% in size)
How it was run: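 Tox21 compounds tested for ERR agonism in an NTP reporter cell line: 18 h treatment at 37 C, then ONE-Glo luminescence.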
On the % scale 0 is the no-effect control and ±100 the full control effect.

CC(=O)Nc1ccc(OCC(O)CNC(C)C)cc1 (stereo not given)
inactive: outcome [1] | outcome [2] | Potency [3] | outcome [4] | Potency [5] | Potency [6] | Potency [7]

COc1ccnc(CS(=O)c2nc3cc(OC(F)F)ccc3[nH]2)c1OC (stereo not given)
inactive: outcome [1] | outcome [2] | outcome [8] | outcome [4] | Potency [5] | Potency [6] | Potency [7]

Cc1ccccc1N=C(N)N=C(N)N
inactive: outcome [1] | outcome [8] | Potency [3] | outcome [4] | Potency [5] | Potency [6] | Potency [7]

CNCCO
inactive: outcome [1] | outcome [8] | Potency [3] | outcome [4] | Potency [5] | Potency [6] | Potency [7]

CCNS(=O)(=O)c1ccc(C)cc1
inactive: outcome [1] | outcome [2] | outcome [8] | Potency [3] | Potency [5] | Potency [7]

COc1cccc(OC)c1C(=O)N[C@@H]1C(=O)N2[C@@H]1SC(C)(C)[C@@H]2C(=O)O
inactive: outcome [1] | outcome [2] | Potency [3] | outcome [4] | Potency [5] | Potency [6] | Potency [7]

Cc1ccc(C(=O)c2ccccc2)cc1
inactive: outcome [1] | Potency [3] | outcome [4] | Potency [5] | Potency [6] | Potency [7]

CN1CC(=O)N/C1=N/C(=O)Nc1cccc(Cl)c1
inactive: outcome [1] | outcome [2] | Potency [3] | outcome [4] | Potency [5] | Potency [6] | Potency [7]

CCOc1c(N2CCOCC2)cnn(C)c1=O
inactive: outcome [1] | outcome [2] | Potency [3] | outcome [4] | Potency [5] | Potency [6] | Potency [7]

CC(CO)(CO)[N+](=O)[O-]
inactive: outcome [1] | outcome [2] | Potency [3] | outcome [4] | Potency [5] | Potency [6] | Potency [7]

O=C(O)Cc1csc(-c2ccc(Cl)cc2)n1
inactive: outcome [1] | outcome [2] | Potency [3] | outcome [4] | Potency [5] | Potency [6] | Potency [7]

CCCCCCCCCCOc1cc2c(=O)c(C(=O)OCC)c[nH]c2cc1OCC
inactive: activation [1] 0.236% [at 7.01 µM] | activity change, negative = cytotoxicity [2] 1.5% [at 14 µM] | activity change, negative = cytotoxic [3] 6.41% [at 6.97 µM] | activity change, negative = cytotoxic [5] 0.617% [at 6.97 µM] | cytotoxicity increase [6] 0.78% [at 6.97 µM] | activity change, negative = cytotoxicity [7] -0.329% [at 6.97 µM]

C[C@@H]1C[C@H]2[C@@H]3C[C@H](F)C4=CC(=O)C(Cl)=C[C@]4(C)[C@@]3(F)[C@@H](O)C[C@]2(C)[C@@]1(O)C(=O)CO
inactive: outcome [1] | outcome [2] | Potency [3] | outcome [4] | Potency [5] | Potency [6] | Potency [7]

CCCCOCCOC(=O)COc1cc(Cl)c(Cl)cc1Cl
inactive: outcome [1] | outcome [8] | Potency [3] | outcome [4] | Potency [5] | Potency [6] | Potency [7]

COC(=O)Nc1ccc(Cl)c(Cl)c1
inactive: outcome [1] | outcome [2] | outcome [8] | outcome [4] | Potency [5] | Potency [6]

[Ca+2]
inactive: outcome [1] | outcome [2] | Potency [3] | Potency [5] | Potency [6] | Potency [7]

C=CCOCC(O)CO (stereo not given)
inactive: outcome [1] | outcome [8] | Potency [3] | outcome [4] | Potency [5] | Potency [7]

CC(C)(C)OC(=O)c1cccc(N)c1
inactive: outcome [1] | outcome [2] | Potency [3] | outcome [4] | Potency [5] | Potency [6] | Potency [7]

CCCCOC(=O)CCC(C)=O
inactive: outcome [1] | outcome [8] | Potency [3] | outcome [4] | Potency [5] | Potency [6] | Potency [7]

C[C@H]1C[C@H]2[C@@H]3CCC4=CC(=O)C=C[C@]4(C)[C@H]3C(=O)C[C@]2(C)[C@@]1(O)C(=O)CO
inactive: outcome [2] | Potency [9] | outcome [10] | outcome [8] | Potency [3] | outcome [4] | Potency [5] | Potency [6] | Potency [7]

CC(C)[C@H]1CC[C@@H](C)CC1=O
inactive: outcome [1] | outcome [2] | Potency [3] | outcome [4] | Potency [5] | Potency [6] | Potency [7]

O=C1c2ccccc2C(=O)c2cc(O)ccc21
inactive: outcome [1] | outcome [2] | outcome [4] | Potency [5] | Potency [6]

CCCCCCCCN1CCCC1=O
inactive: outcome [1] | Potency [9] | outcome [10] | outcome [8] | Potency [3] | outcome [4] | Potency [5] | Potency [6] | Potency [7]

CC12CCC(C(=O)C1=O)C2(C)C (stereo not given)
inactive: outcome [1] | outcome [2] | outcome [8] | Potency [3] | Potency [5] | Potency [6] | Potency [7]

NO
inactive: outcome [1] | outcome [2] | Potency [3] | outcome [4] | Potency [5] | Potency [6] | Potency [7]

CCC(=O)OCc1ccccc1
inactive: outcome [1] | outcome [8] | Potency [3] | Potency [5] | Potency [6] | Potency [7]

C=CC(C)(CCC=C(C)C)OC(=O)CC (stereo not given)
inactive: outcome [1] | outcome [2] | outcome [8] | Potency [3] | Potency [5] | Potency [6] | Potency [7]

CC(C)CC(C)(N)C#N (stereo not given)
inactive: outcome [1] | outcome [2] | outcome [8] | Potency [3] | Potency [5] | Potency [7]
